Source: PubChem BioAssay
IL1B secr inh: inhibitors of inflammasome signaling (IL-1 beta secretion). THP-1 LPS/ATP IL-1B secretion, AlphaLISA, 16 h; active compounds read low. activity change, % at 57.5 µM. 360,000 compounds, 4.7% hits. AID 743279; in the data active means activity change below about -50%; inconclusive means mostly about -30% to -49%
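Secreted IL-1B measured by AlphaLISA bead assay after 16 h compound exposure of THP-1 cells; compounds (final up to 57.5 uM) added 1 h before LPS (250 ng/mL) and ATP (1.25 mM) stimulation; lower signal means less secretion.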
DT40 TDP1 CPT: growth inhibition of DT40 Tdp1-/-;hTDP1 cells with camptothecin (screen for TDP1 inhibitors); 420,000 compounds, 12% hits; AID 686979; chicken DT40 Tdp1-/-;hTDP1 cells + 20 nM CPT, ATP luminescence, 48 h; Potency, µM (titrated, usually from 46.2 µM), for the others: at the top dose activity change, negative = growth inhibition, usual class: inhibitors; further: potency means the concentration at half of the fitted maximal effect; nearly all actives have a fitted effect of over 55% in size
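Chicken DT40 Tdp1-/- cells stably complemented with human TDP1 were seeded at 400 cells/well in medium containing 20 nM camptothecin, exposed to pin-transferred compounds, and grown at 37 °C for at least 48 hr. Viability was read as ATP luminescence.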
CtBP-E1A blk: inhibitors of CtBP/E1A interaction. AlphaScreen GST-E1A/His-CtBP binding, 1536-well; active compounds read low. activity change, % (no concentration beside the values). 340,000 compounds, 0.49% hits. AID 651724; in the data active means activity change below about -65%; inconclusive means mostly about -30% to -63%
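Steps: dispense buffer (Tris pH 8.0, NaCl 300 mM, TCEP 1 mM, BSA, Tween 20); add 5X protein mix (GST-E1A, His-CtBP, 125 nM each); pin 23 nL compound; 2 h at 37 °C, dark; add 5X beads (50 ug/mL); 1 h; read.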
TDP1 inh: TDP1 (human) enzyme inhibition; Q9NUW8; recombinant TDP1, AlphaScreen DNA substrate cleavage; Potency, µM (top dose mostly 130 µM), inactives show at the top dose activity change, negative = inhibition, most hits filed as inhibitors; 350,000 compounds, 0.28% hits; further: potency means the concentration at half of the fitted maximal effect; nearly all actives have a fitted effect of over 40% in size
Target sequence (Q9NUW8 whole entry, looked up): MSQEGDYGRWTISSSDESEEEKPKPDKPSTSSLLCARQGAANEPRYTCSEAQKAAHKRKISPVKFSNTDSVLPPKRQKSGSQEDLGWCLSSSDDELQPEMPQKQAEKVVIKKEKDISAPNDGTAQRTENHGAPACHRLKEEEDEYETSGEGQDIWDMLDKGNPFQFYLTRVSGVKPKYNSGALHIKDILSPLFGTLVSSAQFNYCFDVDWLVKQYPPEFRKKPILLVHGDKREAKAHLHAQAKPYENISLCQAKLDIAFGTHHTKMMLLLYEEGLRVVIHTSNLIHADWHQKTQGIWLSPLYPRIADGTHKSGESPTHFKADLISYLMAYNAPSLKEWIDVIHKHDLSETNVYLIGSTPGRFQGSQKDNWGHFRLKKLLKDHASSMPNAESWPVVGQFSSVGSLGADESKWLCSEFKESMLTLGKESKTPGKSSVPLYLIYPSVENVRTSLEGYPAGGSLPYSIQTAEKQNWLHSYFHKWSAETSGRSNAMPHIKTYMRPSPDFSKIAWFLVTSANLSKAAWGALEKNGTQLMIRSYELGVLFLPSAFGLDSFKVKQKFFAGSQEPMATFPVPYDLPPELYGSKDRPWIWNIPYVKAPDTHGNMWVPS
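Here, a 5' biotin and 3' phosphotyrosine-FITC DNA oligonucleotide reports Tdp1 activity: intact substrate bridges AlphaScreen beads, while cleavage leaves a 3' phosphate and drops signal. All incubations at room temperature.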
TDP1 cell noCPT: qHTS for Inhibitors of human tyrosyl-DNA phosphodiesterase 1 (TDP1): qHTS in cells in absence of CPT; 420,000 compounds, 15% hits; AID 686978, 2013; DT40 Tdp1-/- hTDP1 cells, no CPT, ATP luminescence, 48 h; Potency, µM (highest dose often 46.2 µM), inactives show at the top dose activity change, negative = growth inhibition, most hits filed as inhibitors; further: potency means the concentration at half of the fitted maximal effect; nearly all actives have a fitted effect of over 55% in size
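Compound effects on proliferation are scored in DT40 Tdp1-/-;hTDP1 cells in the absence of CPT. ATP levels (CellTiter-Glo luminescence) are recorded after a ≥48 hr, 37 °C incubation.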
Six1-Eya2 blk: inhibitors of human Six1/Eya2 interaction. activity change, % (test concentration not listed). Q15475+O00167. AlphaScreen GST-Six1/His-Eya2 binding, biochemical; active compounds read low. 360,000 compounds, 0.56% hits; in the data active means activity change below about -65%; inconclusive means mostly about -30% to -63%
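Six1/Eya2 binding was read as AlphaScreen signal after compounds were pinned into GST-Six1 plus His-tagged Eya2 (5X stock 250/500 nM) in pH 8.0 Tris/NaCl/TCEP buffer, beads added, then incubated 1 h, 37 C, dark.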
Starred values were filed as active, the others as inactive; ? = inconclusive; nt = no result shown; [ ] = another dose, or the depositor's remark. Shown are actives, neighbours in structure and some others; about 18% of the full set was active somewhere. Unless noted, the call rests on the fitted dose curve; in most records, active means well fitted curve in the direction sought with a large enough effect; inconclusive means small, poorly fitted or top-dose-only effect, or another doubt; inactive means no such curve, though single readings can be large; an effect the other way counts as inactive or inconclusive. On the % scale 0 is the no-effect control and ±100 the full control effect.

SMILES	IL1B secr inh	DT40 TDP1 CPT	CtBP-E1A blk	TDP1 inh	TDP1 cell noCPT	Six1-Eya2 blk
O=C(N/N=C/c1ccccn1)c1cc(-c2ccccc2)nc2ccccc12	0.0	?	nt	nt	16.4µM*	?
O=C(c1ccc(N2CCCCC2)c([N+](=O)[O-])c1)N(Cc1ccccc1)c1ccccn1	?	16.4µM*	?	5.2%	18.4µM*	?
Cc1cccc(C)c1NC(=O)c1cccc2c1-c1ccccc1C2=O	1.1	?	24.8	5.4%	?	11.7
COc1cc([N+](=O)[O-])ccc1NC(=O)c1cccc(NC(=O)C(C)C)c1	nt	?	-1.1	0.0%	29.1µM*	-4.0
CN1C(=O)N(C)c2cccc3cccc1c23	-8.2	3.2%	5.3	nt	25.2%	4.0
O=C(C[C@H]1CC[C@@H]2[C@H](COC[C@H](O)CN2Cc2cccc(C(F)(F)F)c2)O1)NCCc1ccccc1	-16.2	20.6µM*	0.1	nt	13µM*	-3.5
COc1cc(-c2cc(C)c3cccc(OC)c3n2)cc2c1OCCN(C(=O)CCn1nc(C)cc1C)C2	nt	-14.6%[9.04 µM]	nt	nt	18.4µM*	nt
Cc1cc(OCC(=O)Nc2ccccc2C(N)=O)c2c(C)cc(=O)oc2c1	-12.1	?	0.4	nt	23.1µM*	-0.5
C=CCN(CC=C)c1nc2ccccc2nc1C(C#N)C(=O)OCCOC (stereo not drawn)	?	20.6µM*	1.5	5.8%	?	-7.1
Cc1ccc(-c2nnc(Nc3cccc(Cl)c3)c3ccccc23)cc1S(=O)(=O)N1CCN(C)CC1	nt	11.6µM*	nt	nt	20.6µM*	nt
CNc1oc(-c2cccs2)nc1S(=O)(=O)c1ccccc1	-21.4	4.4%	-2.3	0.0%	-18.9%	-20.4
CCCN(CCC)c1nc2ccccc2nc1C(C#N)C(=O)OCCOC (stereo not drawn)	-62.4*	?	6.2	1.0%	23.1µM*	0.1
CCN(CC)C(=O)C(C)N(C#N)c1nc(SC)nc(N(C)C)n1 (stereo not drawn)	-0.1	-15.0%	2.2	3.3%	-16.4%	-1.9
CCCn1nc(CC(=O)O)c2ccccc2c1=O	9.3	1.5%	0.5	3.3%	4.2%	2.9
O=S(=O)(c1ccc(NC(=S)NCc2ccco2)cc1)N1CCCCC1	-16.6	-29.4%	-8.1	11.4%	-18.8%	-18.3
Cc1[nH]c2ccc(-c3nnc(SCC(=O)NCc4ccco4)n3Cc3ccccc3)cc2c1C	-0.1	?	-26.7	10.7%	23.1µM*	-17.7
O=C1c2ccccc2C(=O)C1c1ccnc2ccccc12	8.9	5.8µM*	-1.3	-10.0%	13µM*	-6.3
Cc1cc(N2CCOCC2)ccc1/C=C1\SC(=O)N(C(C)C)C1=O	-27.6	?	4.1	2.5%	?	1.6
COc1cc2c(cc1OC)CN(c1nc(CN3CCOCC3)nc3sc4c(c13)CCC(C)C4)CC2 (stereo not drawn)	-67.7*	11.6µM*	?	10.8%	14.6µM*	?
COc1ccc(S(=O)(=O)NCc2ccccn2)c(C)c1C	-11.2	-14.2%	0.5	nt	?	2.8
